# The supplement of paper PMC6555819
# Tested on: THRa:RXRa (NR concentration 90 nM, RXRa partner concentration 90 nM)
# Assay: PBM binding z-score (relative to random genomic background probes); higher = stronger binding; sequences stand for … in GC…GCGATTGACAGCGTAGAATGAAGG
# Summary of the method: (§1)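 Binding z-scores take random background probes as their reference. They come from custom Agilent 4×180K protein-binding microarrays incubated 1 h with ligand-free nuclear receptor dimers, with antibodies against each partner (one per run) detecting binding. Scanned fluorescence was regression-normalized.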
row,Sequence,PBM binding z-score
1,TCATATAGGTGATACAGGTGAAAGTCGGCATCTA,0.983
2,ACTAGTTGGTCAGCTGTGGTCACACACAATTCGG,1.77
3,GCTCGGAGGACAGGGTCAGAGCTTTGTCCGTAGA,2.4
4,AATACAGGGTCACTAGCCCAGAGTAGGTACGAAT,3.22
5,TAGCCTAGGGCATTGGGCCAGTATAGTACGCATC,-0.328
6,TCTGCTAGGTCAACGATGGTCATCTAATCTGCTA,3.45
7,CCTCGGAGGACAACAGGAGGACAGAGCTGCCAGA,1.61
8,TAACCTAGGTCATGGGCCAGTATACCACGCGAAC,3.3
9,CGTCCATGGTCAGAGAGGTCAGTGAATGCCGAGT,2.58
10,CCGAGTAGGTTATGGGGCATTTAGGCAACGGTGA,0.429
11,TCTACCAGGCCAGAGGGTCACTCAAGAGGTACGG,1.93
12,AGAACGAGGGCAATGAGTTGATAGCACGGGTGGC,0.824
13,ACAGACAGGTGATGACGGTAACTCAGGCTATCAT,0.339
14,GCTCGGAGGACAAGGTCAGCGCTTTGTCCGTAGA,3.23
15,CAAATTAGGTCACAGAGGTCAAAGTCCGTGCGTA,4.73
16,ACAGACAGGTGATGAAGGTAACCCAGGCTATCAT,0.892
17,TTTTGTAGATCAGCAGGTTAAGAAAGCTGGCCAA,0.144
18,CGTCCAAGGTCAGAGTGGTCAGTGAATGCCGAGT,3.59
19,CGAACTAGGTCATTGCCAGGACAGTGAATAGTAA,3.32
20,ACTAGTTGGTCTGCTGAGGTCACACACAATTCGG,4.32

row,Sequence,PBM binding z-score
1,ATCGAAAGGTCGACGTGAGTATAGAGAAAGGGAA,1.79
2,AATACAGGGTCATCGTAGGCCAAAGTACGCACAG,4.53
3,GCTGCTTGGTCAGGTTGGTCAGCTAACGGGTACG,-0.199
4,TCTTGTAGATCAACAGGACGTTAAGAAAGATCGA,0.0444
5,TATACAGGGTCCAAGGCCAGAGTACGAATGTCGA,0.402
6,TCTTGTAGATCAAGCAAGTTAAGAAAGCCTGAGT,0.341
7,GCTGCTAGGTCAGGTTGGTCAGCTACCGGGTACG,1.76
8,CGTCCAAGGTCAATGCTAGGTCATTGAAAGCATT,4.65
9,TCATATAGGTAAAACAGGTGAAAGTCGGCATCTA,0.827
10,AGACTGAGGTTATTAAGATCAGGGAATTGCGGTC,1.91
11,ATCGTAAGGTCGACGAGGTGAGTATACACCGTTT,3.89
12,CGTCCTAGGTCAGAGAGGTCAGTGAATGCCGAGT,3.77
13,CCTCGGAAGACAACAGGAGGTCAGAGCTGCCAGA,2.04
14,TAACCTAGGTCAGATCGGGCCAGTATACGCTATA,4.19
15,AATCAAAGTTCAGGACGAGGTAACGTAAAGCACG,3.92
16,CCGACTGGGGCAGAAAGGTTATCATACCATCCGG,0.759
17,CGAACTAGGTCATTGACAGGACAGTGCATAGTAA,2.85
18,TATACAGGGGCAAAGGCCAGAGTACGAATGTCGA,0.569
19,CGAACTAGGTCATTGACAGGACAGTGATTAGTAA,2.9
20,AGAACGAGGTTACCAAAGATCAGGGAAACGCTTG,2.31

# Tested on: THRa homodimer (NR concentration 90 nM)
# Assay: as above
# Summary of the method: as §1
row,Sequence,PBM binding z-score
1,TCATATAGGTGATACAGGTGAAAGTCGGCATCTA,0.0719
2,ACTAGTTGGTCAGCTGTGGTCACACACAATTCGG,0.0925
3,GCTCGGAGGACAGGGTCAGAGCTTTGTCCGTAGA,0.321
4,AATACAGGGTCACTAGCCCAGAGTAGGTACGAAT,1.13
5,TAGCCTAGGGCATTGGGCCAGTATAGTACGCATC,-0.611
6,TCTGCTAGGTCAACGATGGTCATCTAATCTGCTA,0.805
7,CCTCGGAGGACAACAGGAGGACAGAGCTGCCAGA,0.577
8,TAACCTAGGTCATGGGCCAGTATACCACGCGAAC,1.87
9,CGTCCATGGTCAGAGAGGTCAGTGAATGCCGAGT,0.835
10,CCGAGTAGGTTATGGGGCATTTAGGCAACGGTGA,0.289
11,TCTACCAGGCCAGAGGGTCACTCAAGAGGTACGG,0.581
12,AGAACGAGGGCAATGAGTTGATAGCACGGGTGGC,-0.00899
13,ACAGACAGGTGATGACGGTAACTCAGGCTATCAT,-0.087
14,GCTCGGAGGACAAGGTCAGCGCTTTGTCCGTAGA,1.82
15,CAAATTAGGTCACAGAGGTCAAAGTCCGTGCGTA,3.68
16,ACAGACAGGTGATGAAGGTAACCCAGGCTATCAT,0.124
17,TTTTGTAGATCAGCAGGTTAAGAAAGCTGGCCAA,-0.308
18,CGTCCAAGGTCAGAGTGGTCAGTGAATGCCGAGT,1.9
19,CGAACTAGGTCATTGCCAGGACAGTGAATAGTAA,1.54
20,ACTAGTTGGTCTGCTGAGGTCACACACAATTCGG,5.25

row,Sequence,PBM binding z-score
1,ATCGAAAGGTCGACGTGAGTATAGAGAAAGGGAA,-0.87
2,AATACAGGGTCATCGTAGGCCAAAGTACGCACAG,1.34
3,GCTGCTTGGTCAGGTTGGTCAGCTAACGGGTACG,0.0955
4,TCTTGTAGATCAACAGGACGTTAAGAAAGATCGA,-0.626
5,TATACAGGGTCCAAGGCCAGAGTACGAATGTCGA,0.398
6,TCTTGTAGATCAAGCAAGTTAAGAAAGCCTGAGT,-0.759
7,GCTGCTAGGTCAGGTTGGTCAGCTACCGGGTACG,0.717
8,CGTCCAAGGTCAATGCTAGGTCATTGAAAGCATT,3.74
9,TCATATAGGTAAAACAGGTGAAAGTCGGCATCTA,0.0853
10,AGACTGAGGTTATTAAGATCAGGGAATTGCGGTC,0.441
11,ATCGTAAGGTCGACGAGGTGAGTATACACCGTTT,2.39
12,CGTCCTAGGTCAGAGAGGTCAGTGAATGCCGAGT,1.92
13,CCTCGGAAGACAACAGGAGGTCAGAGCTGCCAGA,0.668
14,TAACCTAGGTCAGATCGGGCCAGTATACGCTATA,0.384
15,AATCAAAGTTCAGGACGAGGTAACGTAAAGCACG,1.58
16,CCGACTGGGGCAGAAAGGTTATCATACCATCCGG,-0.293
17,CGAACTAGGTCATTGACAGGACAGTGCATAGTAA,0.816
18,TATACAGGGGCAAAGGCCAGAGTACGAATGTCGA,-0.328
19,CGAACTAGGTCATTGACAGGACAGTGATTAGTAA,1.05
20,AGAACGAGGTTACCAAAGATCAGGGAAACGCTTG,0.23
